Results taken from PubChem BioAssay AID504527 (The Scripps Research Institute Molecular Screening Center, 2011).
The source made the active and inactive calls.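 Rule for the calls: active = two or more serine hydrolases at least half inhibited, plus every target band half blocked in a general-probe test; inactive = under two enzymes half blocked, or any target band not.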

Assay: general off-target profile by competitive ABPP – fluorescence, gel-based ABPP, powder samples, selectivity assay for PAFAH2 inhibitor project, late-stage follow-up (AID 504527)
Settings: BW5147 murine T-cell proteome, FP-Rh fluorescence, competitor FP-biotin, probe test compound; non-competed targets by FP-biotin, at 20 µM, stronger effect = lower value

SMILES | outcome | count of non-competed proteins
C#CCOCCOCCOCCN(Cc1ccccc1)C(=O)n1nc2cccnc2n1 | inactive | 3
C#CCOCCOCCOCCN(Cc1ccccc1)C(=O)n1nccn1 | active | 0
C#CCOCCOCCOCCN(Cc1ccccc1)C(=O)n1ncc(-c2ccccc2)n1 | active | 0
